High-throughput results from PubChem.
cardiac RTF act: cardiac RTF calcium sensitivity activators, primary screen, biochemical, IANBD-TnC fluorescence, EC20 calcium; AID 493008, 2010; Troponin I, cardiac muscle (Homo sapiens) + Troponin T, cardiac muscle (Homo sapiens) + …; 0.24% of 340,000 active; IANBD-labeled TnC RTF fluorescence at EC20 calcium; 0% EC20 calcium, 100% full calcium; activation, % at 7.2 µM;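 active = activation above the mean over all tested compounds plus 3 SD, cut at about 30% in these data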;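 note: rise in fluorescence read as greater calcium sensitivity of cardiac thin filaments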
CRFBP-R2 block: antagonists of CRF-BP/CRF-R2 complex, primary screen, cell-based, HEK293, calcium dye fluorescence, uHTS; 0.59% of 350,000 active; AID 588475, 2011; CRF-induced calcium fluorescence; inhibition, % at 11.8 µM;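 active = inhibition of the ligand-induced calcium signal above about 50% at the single tested concentration, limit read from the data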
Myeloid diff 2: induction of myeloid progenitor differentiation, primary screen, cell-based, flow cytometry, MLPCN library. calls only at 10 µM. ER-HoxA9 myeloid progenitors, lysozyme-GFP differentiation. 1% of 360,000 active;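 active = normalized GFP-positive differentiation at or above the plate's own cutoff, the solvent-only control mean plus 3 SD; inconclusive = no clear call, values can overlap the other calls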;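 note: cells exposed to compound for four days before flow analysis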
CRFR2-BP ag: agonists of CRF-BP/CRF-R2 complex, primary screen, cell-based, HEK293, calcium dye fluorescence, uHTS; CRF-binding protein / CRF receptor 2 complex (human); calcium dye fluorescence (FLIPR); percent of saturating CRF peptide response; activation, % at 13.2 µM; 0.46% of 350,000 active;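 active = activation of at least 50%, plus an integration ratio under a set limit after plate pattern correction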
RTF Ca sens inh: cardiac RTF calcium sensitivity inhibitors, primary screen, biochemical, IANBD-TnC fluorescence, EC70 calcium; Troponin I, cardiac muscle (Homo sapiens) + Troponin T, cardiac muscle (Homo sapiens) + …; IANBD-labeled cardiac RTF, Ca2+ fluorescence; inhibition, % at 7.15 µM; 0.12% of 340,000 active; AID 493244, 2011;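 active = inhibition above the mean inhibition of all tested compounds plus 3 SD, cut at about 17% in these data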;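 note: assay run at fixed EC70 calcium of 1.6 mM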
Myeloid diff CP1: inducers of myeloid progenitor differentiation, confirmation, cell-based, GFP/Mac1 flow cytometry, cherry pick 01 | shares compounds with Myeloid diff 2 | ER-HoxA9 myeloid progenitors, GFP/Mac1 double-positive flow | calls only | 2% of 2,300 active;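 active = share of green or green-and-red cells above 9 and 9% in run 1 or 4 and 3% in run 2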
GFP autofluor: counter-screen for myeloid differentiation promoters: compound fluorescence. shares compounds with Myeloid diff 2. ER-HoxA9 myeloid progenitors, no estrogen, GFP autofluorescence flow cytometry; vehicle wells 0%, positive control 100%. fluorescence response, % (concentration not given with the values). 7.4% of 2,300 active. AID 651707;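 active = over 5% cells positive for green fluorescent reporter, or over 2% positive for both it and APC stain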
A number is an active result; . = inactive; ? = inconclusive; / = no result shown; + = active, no number. A selection: hits, their analogues and other compounds. The true share with any hit is near 2.2%.

SMILES | cardiac RTF act | CRFBP-R2 block | Myeloid diff 2 | CRFR2-BP ag | RTF Ca sens inh | Myeloid diff CP1 | GFP autofluor
COc1ccc(C2=CC(c3ccc(C)cc3)n3nnnc3N2)cc1 (stereo not drawn) | . | . | . | 92 | . | / | /
COc1ccccc1CN1CC(C(=O)NCCCc2ccc(F)cc2)CCC1=O (stereo not drawn) | . | . | ? | . | . | / | /
CCCCNC(=O)C1C(c2ccc(C(F)(F)F)cc2)=Nc2ccccc2N1C(=O)C1CCN(C(C)=O)CC1 (stereo not drawn) | / | / | . | / | / | / | /
Cc1ccc(NC(=O)CSc2nccn2Cc2ccccc2)cc1C | . | . | . | . | . | / | /
Cc1ccc2[nH]c(CCN(C)C)c(CN3CCOCC3)c2c1 | . | . | . | . | . | . | .
O=[N+]([O-])c1ccc(Oc2ncccn2)cc1 | / | . | . | . | / | / | /
CC(C)[C@H]1C(=O)Nc2ccccc2N1C(=O)N[C@@H](Cc1ccccc1)C(=O)N[C@H](C(=O)O)c1ccccc1 | . | . | . | . | . | / | /
CCOC(=O)c1cn(CC(=O)Nc2ccc(OC)cc2OC)nn1 | . | . | . | . | . | / | /
Cc1nc(SCC(=O)N2CC(=O)Nc3ccccc32)nc(C)c1C | . | . | . | . | . | / | /
CCCN1C(=O)/C(=C/c2c(NCCCOC(C)C)nc3c(C)cccn3c2=O)SC1=S | . | . | + | 190.9 | . | / | /
CCOC(=O)C1CCCN(C(=O)CNS(=O)(=O)c2ccc(Br)s2)C1 (stereo not drawn) | . | . | + | . | . | . | .
Cc1cccc(OCc2nnc(SCC(=O)Nc3ccc(N4CCOCC4)cc3)o2)c1 | . | . | . | . | . | / | /
O=C(CCNC(=O)OCC1c2ccccc2-c2ccccc21)NOCc1ccccc1 | . | . | . | . | . | / | /
Cc1cc2cc(CN(Cc3cccs3)S(=O)(=O)c3ccc4c(c3)OCCO4)c(=O)[nH]c2cc1C | . | . | . | . | . | / | /
Cc1cccc(N2C(=O)CN(Cc3ccccc3)C2=S)c1 | . | . | . | . | . | / | /
C=C(C)[C@@H]1C2=CC(C(=O)OC)=C(C[C@H](C(=C)C)[C@H]3O[C@H]3C3=C[C@H]1OC3=O)O2 | / | / | . | / | / | . | .
Cc1c(CCOC(=O)CC23CC4CC(CC(C4)C2)C3)sc[n+]1CC(=O)c1ccc(Br)cc1 | . | . | + | . | . | . | .
CCOc1ccc(CCNC(=O)c2cc(C)nc3ccccc23)cc1OCC | . | . | . | . | . | / | /
O=C1c2ccccc2C(=O)N1CC(O)Cn1nnc2ccccc21 (stereo not drawn) | . | . | . | . | . | / | /
CC(=O)c1ccc(NC(=S)N2c3ccccc3CC2C)cc1 (stereo not drawn) | . | . | . | . | . | / | /
Cc1ccc(S(=O)(=O)Nc2nc3ccccc3nc2NCc2ccc3c(c2)OCO3)cc1C | . | . | . | . | . | / | /
Cc1ccc(-c2nc(C=Nc3ccc(O)cc3)c(O)o2)cc1 | . | . | . | . | . | . | .
CCOC(=O)Cc1csc(NC(=O)c2ccc(C)cc2)n1 | . | . | . | . | . | / | /
COc1ccc(OCC(=O)Nc2ccc(N3CCN(C(=O)c4ccccc4)CC3)c(Cl)c2)cc1 | . | . | . | . | . | / | /
COc1ccccc1NS(=O)(=O)c1cc(C(=O)N2CCCCCCC2)ccc1C | . | . | . | . | . | / | /
SMILES | cardiac RTF act | CRFBP-R2 block | Myeloid diff 2 | CRFR2-BP ag | RTF Ca sens inh | Myeloid diff CP1 | GFP autofluor
COc1ccc(CN=CC2=C(O)CNC2=O)cc1OC | . | . | . | . | . | . | .
COc1ccc(/C=N/OCC(=O)N2CCCC2)c(OC)c1 | . | . | / | . | . | / | /
O=c1[nH][nH]c(=O)n1-c1ccccc1 | . | . | . | . | . | / | /
CCOC(=O)c1c(NC(=O)CNCCOC)sc2c1CCCC2 | . | . | . | . | . | . | .
NC(=O)C1CCN(C(=O)c2ccco2)CC1 | . | . | . | . | . | . | .
CN(C(=O)COC(=O)c1ccc[nH]c1=O)C1CCCCC1 | . | . | . | . | . | . | .
Cc1ccc(OCC(=O)N2CCCCC2)c(Br)c1 | . | . | . | . | . | . | .
O=c1[nH]c(Nc2ccccc2)cc2cc(Br)ccc12 | . | . | . | . | . | / | /
Cc1cc(NC(=O)CN2CCC(n3nnc4cc(C(F)(F)F)ccc43)CC2)no1 | . | . | + | . | . | . | .
COc1ccc(-c2c(C)nn3c(N4CCC5(CC4)OCCO5)cc(C)nc23)cc1OC | . | . | . | . | . | / | /
CCOC(=O)N1CCN(C(=S)Nc2ccc(C)cc2)CC1 | . | . | . | . | . | / | /
COc1ccc(-n2c(C)nnc2SCC(=O)N2C(C)CCCC2C)cc1 (stereo not drawn) | . | . | + | . | . | . | .
O=C(CSCc1ccc(Cl)cc1)Nc1cc([N+](=O)[O-])ccc1O | . | . | . | . | . | / | /
CCOc1ccc(/C=C2\SC(=S)N(C(C(=O)O)c3ccccc3)C2=O)cc1OC (stereo not drawn) | . | . | . | . | . | / | /
CC(C)C(=O)N1CCN(CCN2C(=O)c3cccc4cccc(c34)C2=O)CC1 | . | . | . | . | . | / | /
Cc1ccc(OCCNC(=O)C2CC(=O)N(Cc3ccccc3)C2)cc1 (stereo not drawn) | . | . | . | . | . | / | /
COc1cccc(-c2c(NC(=O)c3ccco3)n(-c3ccc(C)cc3)nc(C)c2=O)c1 | . | . | + | . | . | . | .
COC(=O)c1ccc(NC(=O)Nc2ccccc2F)cc1 | . | . | . | . | . | / | /
CCOc1ccccc1CNc1nnnn1C | . | . | . | . | . | / | /
CCOc1cc(N2CCOCC2)c(OCC)cc1NC(=S)NCCCOC | . | . | . | . | . | / | /
O=[N+]([O-])c1ccc(O)c(CN2CCCCCC2)c1 | . | . | . | . | . | . | .
COc1ccc(N(Cc2ccccc2)S(=O)(=O)c2cccc(C(=O)NCC3CCCO3)c2)cc1 (stereo not drawn) | . | . | . | . | . | / | /
CC(=O)Oc1cc(C)cc2oc(=O)cc(-c3ccccc3)c12 | . | . | . | . | . | . | .
Oc1cc(-c2ccncc2)cc2cccnc12 | . | . | + | . | . | . | .
C[C@@H]1CN([C@H](C)CO)S(=O)(=O)c2ccc(Br)cc2O[C@H]1CN(C)C(=O)C1CCCCC1 | / | . | . | . | / | / | /
CC(=O)Nc1ccc(/C(C)=N/NS(=O)(=O)c2ccc(C)cc2)cc1 | . | . | / | . | . | / | /
Cc1cccc2cc(CN(Cc3cccs3)S(=O)(=O)c3ccc4c(c3)OCCO4)c(=O)[nH]c12 | . | . | . | . | . | . | .
CCN(C(=O)COc1cc(=O)n(CC)c2ccccc12)c1cc(Cl)ccc1OC | . | . | . | . | . | . | 17
COc1ccc(OC)c(S(=O)(=O)NC(=O)C2(C)CCN2C(=O)Cc2ccccc2)c1 (stereo not drawn) | / | / | . | / | / | / | /
